Screening results: PubChem BioAssay, The Scripps Research Institute Molecular Screening Center
Rows were chosen to be rich in hits. Some 1.1% of all compounds tested hit in one or more screens of this group.
MOR-DOR ag-1 – agonists of OPRM1-OPRD1 heterodimerization, primary screen, cell-based, luminescence | 0.3% of 340,000 active | activation, % at 9.3 µM | AID 504326, 2011 | cells | Mu-type opioid receptor (Homo sapiens) + Delta-type opioid receptor (Homo sapiens), …
OPRM1-OPRD1 inv – inverse agonists of MOR-DOR heterodimerization, primary screen, cell-based, luminescence | AID 504357, 2011 | cell-based MOR-DOR heterodimer luminescence, inverse agonism | 0.21% of 340,000 active | inhibition, % at 9.3 µM; in the data active = inhibition above about 22%, passing the limit was not always enough
HTR5A ag ctr – HTR5A agonists in luminescence cell assay, primary screen, counter-screen for OPRM1-OPRD1 heterodimer agonist project, full-deck HTS | 5-hydroxytryptamine receptor 5A (Homo sapiens), P47898 | cell-based | activation, % at 9.3 µM | 0.61% of 340,000 active; in the data active = activation mostly above about 9.5%, no sharp cut-off; inactive = mostly below about 7.6%
Target sequence (P47898 whole entry, looked up): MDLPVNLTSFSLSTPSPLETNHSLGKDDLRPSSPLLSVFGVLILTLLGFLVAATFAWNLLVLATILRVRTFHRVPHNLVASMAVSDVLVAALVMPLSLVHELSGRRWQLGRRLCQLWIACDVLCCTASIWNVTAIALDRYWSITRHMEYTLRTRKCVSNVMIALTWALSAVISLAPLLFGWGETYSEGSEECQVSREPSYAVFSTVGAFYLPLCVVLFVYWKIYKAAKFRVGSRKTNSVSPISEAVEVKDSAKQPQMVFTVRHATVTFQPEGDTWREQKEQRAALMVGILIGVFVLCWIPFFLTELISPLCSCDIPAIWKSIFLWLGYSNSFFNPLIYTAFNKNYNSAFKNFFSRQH
HTR5A inv ctr – HTR5A inverse agonists in luminescence cell assay, primary screen, counter-screen for OPRM1-OPRD1 heterodimer inverse agonist project, full-deck HTS; 5-hydroxytryptamine receptor 5A (Homo sapiens), P47898; HTR5A cell line, inverse agonism; inhibition, % at 9.3 µM; 0.083% of 340,000 active; in the data active = inhibition mostly above about 23%, no sharp cut-off; inactive = mostly below about 18%
MOR-DOR ag-2 – OPRM1-OPRD1 heterodimerization promoters, counter-screen for HTR5A agonist project, cell-based, luminescence. AID 504913, 2011. shares compounds with HTR5A ag ctr. 13% of 800 active. activation, % at 9.3 µM. U2OS counter-screen cells, complementation luminescence, 3 h
HTR5A ag conf – HTR5A agonists, retest of hits, confirmation, cell-based, luminescence | activation, % at 9.3 µM | HTR5A agonist cell assay | shares compounds with HTR5A ag ctr | 17% of 800 active | AID 504915, 2011; in the data active = activation above about 17%
Each line names hits and unclear results; the compound was inactive in the other large screens (follow-up assays come after a bar, where shown). Cut-off read from the data, not from the text of the source, unless noted: active = activation above about 18%; inactive = the rest.

Cc1ccccc1CSc1nnc2ccc(-c3ccncc3)nn12	none
CCOc1ccccc1N1CCN(S(=O)(=O)c2ccc(F)c(F)c2)CC1	none
O=C(NCc1ccccc1F)c1ccc(S(=O)(=O)N2CCCCCC2)cc1	none
Cc1noc(C)c1C(=O)OCC(=O)Nc1ccccc1C(=O)NC(C)c1ccccc1 (stereo not given)	HTR5A ag ctr 16.8 | MOR-DOR ag-2 inactive | HTR5A ag conf inactive
Cn1c(CN2CCCCC2)nc2cc(NC(=O)c3ccccc3Cl)ccc21	none
COC(=O)c1[nH]c2ccc(C)cc2c1NC(=O)Nc1ccc(OC)cc1	none
NC(=O)c1ccc(NC(=O)COC(=O)c2c[nH]c3ccccc23)cc1	HTR5A ag ctr 17.7 | MOR-DOR ag-2 inactive | HTR5A ag conf inactive
Cc1ccc(S(=O)(=O)NC(=NC2CCCCC2)c2ccc(Cl)cc2)cc1	HTR5A ag ctr 14.4 | MOR-DOR ag-2 inactive | HTR5A ag conf inactive
O=c1[nH]c(C2CCN(S(=O)(=O)Cc3ccccc3)CC2)nc2c1nnn2Cc1cccc(Cl)c1	HTR5A ag ctr 14.5 | MOR-DOR ag-2 inactive | HTR5A ag conf inactive
O=C(NCCCc1ccccc1)c1ccc(CS(=O)Cc2ccc(Cl)cc2)o1 (stereo not given)	none
COCCCNc1nc(N)c([N+](=O)[O-])c(NCC2CCCO2)n1 (stereo not given)	HTR5A ag ctr 15.5 | MOR-DOR ag-2 inactive | HTR5A ag conf inactive
O=C(Nc1ccccc1Cl)c1ccccc1	none
CC1CCCC(NC(=O)COC(=O)c2cc3ccccc3oc2=O)C1C (stereo not given)	none
COc1cccc2sc(N3CCN(C(=O)c4ccco4)CC3)nc12	HTR5A ag ctr 18.7 | MOR-DOR ag-2 18.9 | HTR5A ag conf inactive
NC(=O)c1ccc(NC(=O)COC(=O)CCSc2ccccc2)cc1	HTR5A ag ctr 14.7 | MOR-DOR ag-2 inactive | HTR5A ag conf inactive
COc1ccccc1CNC(=S)Nc1ccc2nc(N3CCN(C)CC3)cc(C)c2c1	HTR5A ag ctr 69.5 | MOR-DOR ag-2 inactive | HTR5A ag conf 70.2
O=C(Nc1cccc(F)c1)/C(=C/c1ccco1)NC(=O)c1ccco1	none
COc1ccc(-c2cc3cc(F)ccc3cn2)cc1	HTR5A ag ctr 24.3 | MOR-DOR ag-2 22.4 | HTR5A ag conf inactive
O=C(NC1CCN(Cc2ccccc2)CC1)c1cccc(S(=O)(=O)Nc2ccc(SC(F)F)cc2)c1	HTR5A ag ctr 18.7 | MOR-DOR ag-2 inactive | HTR5A ag conf inactive
Cc1ccc2[nH]c(C)c(/C=N/Nc3nc4ccccc4s3)c2c1	HTR5A ag ctr 20.1 | MOR-DOR ag-2 inactive | HTR5A ag conf inactive
COc1ccc(OC)c(NC(=O)CSc2nc3nc(C)cc(C)n3n2)c1	HTR5A ag ctr 16.6 | MOR-DOR ag-2 inactive | HTR5A ag conf inactive
Cc1ccc(SCCC(=O)OCC(=O)Nc2ccc(C(N)=O)cc2)cc1	none
O=C(NCCc1ccc(F)cc1)C(=O)NCC1CCCN1S(=O)(=O)c1cccs1 (stereo not given)	HTR5A ag ctr 15.3 | MOR-DOR ag-2 inactive | HTR5A ag conf inactive
CC(=O)c1cccc(NC(=O)c2nccnc2C(=O)O)c1	none
CN(C)S(=O)(=O)c1ccc(NC(=O)COc2cccc3c2OC(C)(C)C3)cc1	HTR5A ag ctr 23.8 | MOR-DOR ag-2 inactive | HTR5A ag conf 45.6
CCN(CC)C(=O)c1ccc(S(=O)(=O)N2CCC(c3nc4ccccc4s3)CC2)cc1	HTR5A ag ctr 21.0 | MOR-DOR ag-2 inactive | HTR5A ag conf inactive
CC(=O)Nc1cccc(-c2csc(Nc3ccc(Cl)cn3)n2)c1	none
O=C1CS(=O)(=O)N(Cc2cccc(F)c2)c2ccc(Br)cc21	none
CN(C)c1ccc(CN(C(=O)COc2ccccc2)C2CCS(=O)(=O)C2)cc1 (stereo not given)	HTR5A ag ctr 16.5 | MOR-DOR ag-2 inactive | HTR5A ag conf inactive
CC(C)n1cnc2c(Nc3cccc(Cl)c3)nc(NCCCO)nc21	none
COc1ccc(C(=O)N2CCN(CCc3ccccc3)CC2)cc1[N+](=O)[O-]	HTR5A ag ctr 19.2 | MOR-DOR ag-2 inactive | HTR5A ag conf inactive
CCOC(=O)C1=C(COC(=O)c2ccc(OC)c(OC)c2OC)NC(=O)NC1C (stereo not given)	none
Cc1c(Br)c([N+](=O)[O-])nn1CCCC(=O)NC(C)c1ccccc1 (stereo not given)	none
CC1CCCC(NC(=O)COC(=O)c2cc(S(=O)(=O)N3CCOCC3)ccc2F)C1C (stereo not given)	HTR5A ag ctr 18.4 | MOR-DOR ag-2 inactive | HTR5A ag conf inactive
CN(C(=O)c1ccc(NC(=O)Cc2cccc(NC(=O)C3CCCN(C(=O)C4CCCC4)C3)c2)cc1)C1CCCC1 (stereo not given)	none
COc1ccc(NS(=O)(=O)c2ccc(/C=C/C(=O)O)cc2)cc1S(=O)(=O)N1CCOCC1	none
Cc1ccc(C(=O)CSc2nc3cccnc3n2C)cc1	none
O=S(=O)(c1cccc(NC(=S)N2CCN(c3cccc(Cl)c3)CC2)c1)C(F)F	HTR5A ag ctr 15.3 | MOR-DOR ag-2 30.9 | HTR5A ag conf inactive
COc1ccc2c(O)c(-c3c(C)cc(C)cc3C)c(=O)[nH]c2c1	none
CC(C)(C)c1ccc(OCC(=O)Nc2ccncc2)cc1	none
CCCCCCCCCCOC(=O)Cn1c(COc2ccccc2OC)[n+](C)c2ccccc21	HTR5A ag ctr 14.5 | MOR-DOR ag-2 36.9 | HTR5A ag conf inactive
CCOc1cc(S(=O)(=O)N2CCCCCC2)ccc1F	HTR5A ag ctr 20.4 | MOR-DOR ag-2 inactive | HTR5A ag conf inactive
O=C(NCc1ccccc1)C1CCN(S(=O)(=O)c2cc([N+](=O)[O-])ccc2Cl)CC1	none
CC(C)c1nnc(NC(=O)CCC(=O)Nc2ccc(Cl)cc2)s1	none
CC(C)(C)OC(=O)N1CCC(NC(=O)c2ncn(Cc3ccccc3)c2C(=O)NC2CCN(C(=O)OC(C)(C)C)CC2)CC1	HTR5A ag ctr 14.8 | MOR-DOR ag-2 inactive | HTR5A ag conf inactive
CCN(CC)C(=S)Sc1c(-c2ccccc2)c2cc(Cl)ccc2[nH]c1=O	none
O=C(COc1ncnc2ccccc12)Nc1cc([N+](=O)[O-])ccc1F	HTR5A ag ctr 19.2 | MOR-DOR ag-2 inactive | HTR5A ag conf inactive
CCCNC(=O)c1ccccc1NC(=O)COc1cccc2c1OC(C)(C)C2	HTR5A ag ctr 27.5 | MOR-DOR ag-2 inactive | HTR5A ag conf inactive
C/C(=N/NS(=O)(=O)c1ccc(Cl)cc1)c1ccc2c(c1)OCO2	HTR5A ag ctr 15.1 | MOR-DOR ag-2 inactive | HTR5A ag conf inactive
CCN1CCN(Cc2ccc(NC(=O)c3cc(NC(=O)c4cc(C)on4)cc(OC)c3)cc2C(F)(F)F)CC1	none
COc1ccc(NC(=O)CSc2nc3nc(C)cc(C)n3n2)cc1	none
COc1ccc(OC)c(C2SCCN2S(=O)(=O)c2cccc(C(F)(F)F)c2)c1 (stereo not given)	HTR5A ag ctr 16.6 | MOR-DOR ag-2 inactive | HTR5A ag conf inactive
Cc1ccc(-c2nn(-c3cccc(F)c3)cc2CN(Cc2nccn2C)C(C)C)o1	none
